# High-throughput results: PubChem BioAssay, National Center for Advancing Translational Sciences (NCATS)
# Shown are actives, neighbours in structure and some others; about 4.6% of the full set was active somewhere.
# Tau fluor cs: counter-screen for tau fibril formation inhibitors | AID 1463 | Potency, µM (doses to about 57.7 µM), for inactives: top-dose activity change, negative = decrease | hit rate 0.93% among 280,000 | tau K18 P301L Alexa594 fluorescence, heparin fibrillization; further: potency means the concentration at half of the fitted maximal effect; nearly all actives have a fitted effect of over 55% in size
#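 Human K18 P301L tau (15 uM unlabeled plus 0.24 uM Alexa 594-labeled, final) in 100 mM sodium acetate pH 7 was mixed with compound and 20 uM heparin and incubated 6 hr at 37 C.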
# TRb-SRC2 inh: inhibitors of human thyroid hormone receptor beta-SRC2 interaction. hit rate 0.065% among 280,000. TRbeta-SRC2 peptide binding, fluorescence polarization; receptor liganded with 1 µM T3. Potency, µM (highest dose often 106 µM), for the others: top-dose activity change, negative = inhibition, most hits filed as inhibitors. P10828. AID 1469;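 further: potency means the concentration at half of the fitted maximal effect; plate controls were bound peptide for no effect and peptide without receptor for full effect; nearly all actives have a fitted effect of over 50% in size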
# Target sequence (P10828 whole entry, looked up): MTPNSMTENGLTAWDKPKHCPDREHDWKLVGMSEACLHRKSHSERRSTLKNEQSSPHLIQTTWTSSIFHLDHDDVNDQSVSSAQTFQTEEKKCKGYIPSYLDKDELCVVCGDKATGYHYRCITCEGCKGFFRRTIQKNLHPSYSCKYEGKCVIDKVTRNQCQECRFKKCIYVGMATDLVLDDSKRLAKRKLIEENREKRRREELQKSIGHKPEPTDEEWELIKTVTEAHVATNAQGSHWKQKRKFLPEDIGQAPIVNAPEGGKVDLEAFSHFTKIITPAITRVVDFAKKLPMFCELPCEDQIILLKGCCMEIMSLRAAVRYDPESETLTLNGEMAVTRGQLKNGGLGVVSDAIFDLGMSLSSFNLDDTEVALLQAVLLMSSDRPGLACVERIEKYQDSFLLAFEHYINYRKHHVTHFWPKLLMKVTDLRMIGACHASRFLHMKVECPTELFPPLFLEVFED
#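 Fluorescence polarization of 20 nM Texas Red SRC2 peptide (20-aa NR interaction domain) bound to 0.6 uM human TRb ligand-binding domain, with 1 uM T3, after 5 hr at ambient temperature; inhibition seen as decreased polarization.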
# PNC inhibitor: inhibitors of perinucleolar compartment assembly | PC3M PTB-GFP, PNC prevalence imaging, 16 h; hits give low values | activity change (PNC), negative = inhibition, % at 10 µM | hit rate 3.1% among 140,000;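 active means readout at or below -70, meaning at least 70% loss of cells showing the perinucleolar compartment, a nuclear body marking cancer cells; inconclusive means readout between -30 and a set limit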;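 further: plate controls were DMSO wells for no effect and camptothecin positive control wells for full effect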
#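 PC3M cells stably expressing PTB-GFP, 750–1000 cells/well, treated 16 h at 37 °C with compound (23 nl of library stock), in duplicate. After paraformaldehyde fixation and Hoechst stain, imaged at 20x; PNC prevalence scored by image analysis.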
# Tau fibril FP: tau fibrillization inhibition (FP); hit rate 0.39% among 280,000; Potency, µM (titrated, usually from 57.7 µM), without a hit: at the highest dose activity, negative = inhibition, most hits filed as inhibitors; K18 P301L tau heparin fibrillization, Alexa594 FP, 6 h; P10636; AID 1468; further: potency means the concentration at half of the fitted maximal effect; nearly all actives have a fitted effect of over 55% in size
# Target sequence (P10636 561-689 P618L limits assumed): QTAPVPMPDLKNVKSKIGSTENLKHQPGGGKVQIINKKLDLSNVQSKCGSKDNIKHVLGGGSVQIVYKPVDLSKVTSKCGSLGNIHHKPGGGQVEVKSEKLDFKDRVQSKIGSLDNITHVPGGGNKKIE
#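 Recombinant K18 P301L […], labeled with Alexa 594 at 0.24 uM over 15 uM unlabeled; heparin inducer 20 uM final; 37 C, 6 hr; FP endpoint.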
# TexasRed fluor: Texas Red fluorescence interference in TRb-SRC2 counter-screen; TRb/SRC2 Texas Red total fluorescence interference; Potency, µM (top dose mostly 106 µM), for inactives: at the highest dose fluorescence change, negative = quenching; hit rate 0.29% among 280,000; active means well fitted curve in either direction with a large enough effect; inconclusive means small, poorly fitted or top-dose-only effect; further: potency means the concentration at half of the fitted maximal effect
#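 Human TRb ligand-binding domain at 0.6 uM with 20 nM Texas Red SRC2 peptide in Tris buffer containing 1 uM T3 and 5% DMSO, incubated with compound 5 h at ambient temperature. Total fluorescence (555/632 nm) calculated as parallel + 2 × perpendicular.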
# Tau fibril ThT: blocks human tau fibril formation measured by thioflavin T; hit rate 2.1% among 270,000; AID 1460; Potency, µM (highest dose often 57.4 µM), for inactives: top-dose activity, negative = inhibition, most hits filed as inhibitors; P10636; recombinant tau K18 P301L (four-repeat tau fragment), heparin-induced fibrillization, ThT fluorescence; further: potency means the concentration at half of the fitted maximal effect; nearly all actives have a fitted effect of over 55% in size
#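 K18 P301L tau (15 uM + 0.24 uM Alexa 594-tagged), heparin 20 uM, NaOAc pH 7, 6 h 37 C; ThT 30 uM, 1 h RT, ex 450/em 510 nm.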
# Starred values were filed as active, the others as inactive; ? = inconclusive; · = no result given; [ ] = remark or other dose. Unless noted, the call rests on the fitted dose curve; in most records, active means well fitted curve in the direction sought with a large enough effect; inconclusive means small, poorly fitted or top-dose-only effect, or another doubt; inactive means no such curve, though single readings can be large; an effect the other way counts as inactive or inconclusive. Unless noted, on the % scale 0 is the no-effect control and ±100 the full control effect.
SMILES,Tau fluor cs,TRb-SRC2 inh,PNC inhibitor,Tau fibril FP,TexasRed fluor,Tau fibril ThT
COc1ccc2nc(NCc3ccccc3)[nH]c2c1,-11.5%,-1.3%,?,6.5%,-0.8%,-6.8%
COc1ccc(CN(Cc2cccnc2)C(=S)NCCc2ccccc2)cc1OC,-5.1%,-2.3%,-106.3*,0.9%,-8.4%,9.0%
S=c1[nH]c(-c2ccccc2)cn1/N=C/c1ccccc1Br,-22.2%,-6.8%,·,16.0%,-2.4%,?
COc1ccc(Cl)cc1NC(=O)c1sc2nc(-c3ccc(OC)c(OC)c3)ccc2c1N,?,0.4%,·,3.6%,-20.8%,?
COc1cc2c(cc1OC)CN(C(=S)Nc1ccc(OC(F)F)cc1)CC2,-6.8%,3.4%,·,-4.5%,-6.2%,?
CC(C)(C)C1C/C(=C/c2ccccn2)C(=O)/C(=C/c2ccccn2)C1 (stereo not drawn),-24.6%,-7.0%,·,?,-0.6%,11.2µM*
O=Nc1c(O)n(Cc2ccccc2)c2ccccc12,-3.5%,0.0%,·,-1.4%,-0.9%,-6.3%
CCOC(=O)c1oc2ccccc2c1CSc1nnnn1-c1ccc(C)cc1,?,-14.1%,?,-6.2%,-3.4%,-20.1%
CC1C/C(=C/c2cccs2)C(=O)/C(=C/c2cccs2)C1 (stereo not drawn),-17.2%,-2.5%,-113.4*,-6.1%,0.9%,?
NC(=O)C1(NC(=O)[C@@H]2CC3(CC(c4cccc(NC(=O)c5cc([N+](=O)[O-])cc([N+](=O)[O-])c5)c4)=NO3)CN2C(=O)c2ccccc2)CC1 (stereo partly drawn),25.1µM*[quencher],-10.6%,4.7,?,1.2%,-13.4%
OC1CCN(C(=S)Nc2ccc(Nc3ccccc3)cc2)CC1,-27.3%,-5.7%,·,1.1%,-5.9%,?
CCOC(=O)c1sc(NC(=O)c2cc(-c3ccc(C)cc3)nc3ccccc23)c(C#N)c1C,-26.3%,5.8%,50.9,?,-7.2%,?
O=c1[nH]c(/C=C2\C=Nc3ccccc32)c(O)n1Cc1ccccc1F,7.94µM*[quencher],-3.1%,·,0.4%,-8.1%,?
COC(=O)c1cc2c(-c3ccccc3)c(C)c3ccccn3c-2c1C(=O)OC,?,-9.9%,16.8,15.1%,1.3%,15.8µM*
CCOC(=O)C(NC(C)=O)(N1CCc2ccccc2C1)C(F)(F)F (stereo not drawn),-15.3%,-0.4%,21.7,?,-0.5%,25.1µM*
CC(=O)Nc1ccc(NC(=O)COC(=O)c2c(C)nn(-c3ccccc3)c2C)cc1,-21.4%,-1.2%,-82.9*,7.9%,-2.0%,-8.5%
COC(=O)c1cccnc1NC(=S)NNC(=O)c1ccncc1,-10.3%,-3.6%,-7.6,3.5%,0.1%,-18.3%
CCOc1ccc(CNC(=O)c2ccc3c(c2)sc2nc(-c4ccc(OC)cc4)cn23)cc1,-19.7%,-0.1%,·,1.5%,39.8µM*[quencher],-15.0%
Cc1ccccc1NS(=O)(=O)c1cc(C(=O)Nc2cccc([N+](=O)[O-])c2)ccc1C,14.1µM*[quencher],5.9%,109.9,-13.2%,-2.5%,?
CCN(CCCNC(=O)CC(C(=O)N1CCc2ccccc21)n1ccnc1)c1ccccc1 (stereo not drawn),-15.3%,-6.0%,-5.5,10.1%,-6.3%,-21.2%
CN1C(=O)/C(=C\c2cc(N=Nc3ccccc3)ccc2O)SC1=S,4.47µM*[quencher],10.2%,10.9,?,8.7%,3.55µM*
CC(CNC(=O)CCCn1c(=O)c2cccn2c2ccc(F)cc21)c1ccccc1 (stereo not drawn),-18.6%,8.5%,·,-7.6%,-11.6%,-2.7%
Cc1nn(-c2ccccn2)c(C)c1Oc1ccccc1O,-4.1%,5.8%,-21.0,-3.2%,0.8%,-0.3%
Cc1cc2nc(-c3ccc(SCC(=O)N4CCN(C(=O)c5ccco5)CC4)nc3)[nH]c2cc1C,-21.2%,-10.9%,-27.8,9.6%,7.6%,-15.7%
CCCOc1ccc([C@@H]2C3CN(C(=O)OCC)CC=C3C(C#N)=C(N)C2(C#N)C#N)cc1OC (stereo partly drawn),-12.9%,-3.3%,-81.2*,-7.9%,1.1%,?
SMILES,Tau fluor cs,TRb-SRC2 inh,PNC inhibitor,Tau fibril FP,TexasRed fluor,Tau fibril ThT
COc1ccc(NC(=O)CC2Nc3cccc4cccc(c34)NC2=O)cc1 (stereo not drawn),?,4.8%,·,4.1%,-1.7%,?
CC1CCc2noc(NC(=O)c3ccccc3[N+](=O)[O-])c2C1 (stereo not drawn),?,-9.6%,·,-0.8%,22387µM*[quencher],?
O=C(CCCOc1ccccc1)N1CCN(S(=O)(=O)c2cccs2)CC1,-10.7%,0.2%,22.5,-2.6%,-0.2%,-12.8%
CC(NC(=O)Nc1ccccc1)C(c1cccs1)N1CCOCC1 (stereo not drawn),-4.2%,0.9%,-121.7*,-3.8%,-1.4%,1.0%
COc1ccccc1-c1ccc(SCc2ccc(F)cc2)nn1,-15.9%,6.9%,·,-0.8%,-1.3%,?
COc1ccc(CNc2ncnc3c2[nH]c2ccccc23)cc1,20µM*[quencher],-6.8%,·,-0.5%,-0.9%,?
Cc1cc(N2CCN(C)CC2)nc2ccc(NC(=O)Nc3cccc(Cl)c3)cc12,3.98µM*[quencher],-2.1%,·,?,-19.0%,14.1µM*
O=C1c2ccccc2C(=O)N1c1cccc(-c2nc3ccccc3o2)c1,2.8%,3.5%,-88.7*,4.5%,-1.5%,3.7%
COCCCNC(=O)c1ccc2c3c(onc13)-c1ccccc1C2=O,5.62µM*[quencher],-13.3%,·,?,8.5%,6.31µM*
O=C1C(NS(=O)(=O)c2cccs2)=C(N2CCN(c3cccc(C(F)(F)F)c3)CC2)C(=O)c2ccccc21,7.08µM*[quencher],-9.7%,?,-1.7%,-3.6%,4.47µM*
C=CCn1c(SCC(=O)Nc2c(C)n(C)n(-c3ccccc3)c2=O)nc2scc(-c3ccccc3)c2c1=O,-2.6%,0.2%,11.6,0.7%,-4.7%,-6.0%
CCn1cnc2cc(NCc3ccc(C)cc3)ccc21,-24.0%,-9.0%,30.4,-4.8%,-3.5%,?
Cc1ccc(-c2csc3nc(=O)c(C)nn23)cc1,2.7%,5.1%,-19.2,0.6%,1.2%,5.1%
Nc1ccc(C(=O)N/N=C\C=C\c2ccc([N+](=O)[O-])cc2)cc1,-15.6%,8.4%,·,-6.9%,-2.8%,2.82µM*
C=CCSC1=C(C#N)C(c2ccccc2)CC(=O)N1 (stereo not drawn),1.4%,4.9%,?,-2.1%,-0.4%,-6.0%
CCOc1ccccc1N1CCN(C2=C(NS(=O)(=O)c3cccs3)C(=O)c3ccccc3C2=O)CC1,12.6µM*[quencher],-3.0%,10.8,?,-2.4%,8.91µM*
CC(/C=C/c1ccccc1)=N\NC(=O)c1cc(C)nc2ccccc12,-2.5%,-2.0%,·,-6.8%,-1.6%,-5.2%
O=C(Nc1ccc(-n2ccc(C(F)(F)F)n2)cc1)Nc1cccc(Cl)c1,?,5.6%,·,3.55µM*,-0.7%,13.3%
O=C(CN1C(=O)COc2ccccc21)NCCCN1CCN(Cc2ccccc2)CC1,8.7%,-3.4%,39.9,1.0%,-1.0%,5.3%
